# Compound activity: PubChem BioAssay, several laboratories
# Granule exo inh: blocks lytic granule exocytosis | TALL-104 LAMP-1 surface exposure, flow cytometry; cells stimulated with thapsigargin and PMA | inhibition, % at 10 µM | 0.66% of 360,000 active | AID 651702;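 active means inhibition above about 55%, limit read from the data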
# rCAG binder: binds r(CAG) RNA repeats; r(CAG) RNA repeat, TO-PRO-1 dye displacement fluorescence; inhibition, % at 3 µM; 1.3% of 370,000 active;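 active means inhibition above the plate cutoff, the mean of all test compounds on that plate plus 3 SD, cut at about 35% in these data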;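 further: higher means more dye released from RNA so lower well fluorescence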
# ABCB6 inh MLPCN: blocks the human ABCB6 transporter | Q9NP58 | K562-ABCB6 porphyrin accumulation, flow cytometry, 1 h; active compounds read low | fluorescence ratio to DMSO, % at 10 µM | 0.19% of 360,000 active;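 active means fluorescence ratio to DMSO below 75%, the collection mean minus 3 SD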;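 further: signal is porphyrin accumulated inside mitochondria; lower ratio means ABCB6 inhibition with less porphyrin fluorescence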
# PG9 binder: binds the HIV-1 gp120 antibody PG9 | TR-FRET gp120-PG9 antibody binding | inhibition, % at 6.7 µM | 0.43% of 360,000 active | AID 624416; in the data active means inhibition above about 8.5%
# rCAG binder conf: r(CAG) RNA repeat binding, confirmation; shares compounds with rCAG binder; TO-PRO-1 dye displacement fluorescence; AID 652065; 70% of 4,300 active; inhibition, % at 3 µM;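 active means inhibition above a per-plate cutoff, the mean inhibition of sample wells plus 3 SD, cut at about 35% in these data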;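 further: loss of TO-PRO-1 fluorescence as compound displaces dye from 1x1 AA loop RNA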
# DNA CAG counter: DNA CAG dye complex inhibition counter-screen; shares compounds with rCAG binder; d(CAG) DNA oligo TO-PRO-1 dye displacement, fluorescence; inhibition, % at 3 µM; 94% of 4,300 active;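 active means inhibition above its plate's cutoff, the mean test-well inhibition plus 3 SD, cut at about 4.8% in these data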;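 further: hits displace the dye from DNA and so lower well fluorescence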
# Hits are given with their value; n = inactive; x = no result given. This is a sample that favours compounds with a hit; in the whole collection about 2.5% have one here.
SMILES,Granule exo inh,rCAG binder,ABCB6 inh MLPCN,PG9 binder,rCAG binder conf,DNA CAG counter
CCOc1ccc(C(=O)Nc2sc3c(c2C(=O)OC)CC(C)(C)NC3(C)C)cc1,n,n,n,n,x,x
C=CCOc1ccc(C(=O)CC)cc1OC,n,n,n,n,x,x
CCCN1C(=O)c2ccc(C(=O)Nc3ccccc3C(=O)O)cc2C1=O,n,53.5,n,n,36.0,7.0
COc1cccc(C2C(C(=O)c3cccs3)=C(O)C(=O)N2c2cc(C)on2)c1 (stereo unspecified),n,n,n,n,x,x
CC(C)(Oc1ccc(Cl)cc1)C(=O)NC1=NN(c2ccccc2)C(=O)C1,n,74.2,n,n,n,12.5
CCSc1nnc(NC(=O)c2csc3c2CCC(C)C3)s1 (stereo unspecified),n,n,n,n,x,x
Nc1ncnc2c1ncn2[C@@H]1O[C@H](CNC(=O)[C@@H](N)Cc2ccc(C(=O)c3ccccc3)cc2)[C@@H](O)[C@H]1O,n,n,n,n,x,x
O=C(O)c1ccccc1NC(=O)c1ccccc1Nc1ccccc1,n,83.3,n,n,67.4,29.0
CCc1nnc(NS(=O)(=O)c2ccc(NC(=S)NC(=O)/C=C/c3ccccc3)cc2)s1,n,86.7,n,n,84.6,50.1
CC(C)OCCCNC(=O)c1cccc2c1C(=O)c1ccc(Cl)cc1S2(=O)=O,n,n,n,n,x,x
OC1(c2cccc(C(F)(F)F)c2)CCN(CCN2CCCCC2)CC1,n,n,n,n,x,x
Cc1ccccc1Cn1c(=O)n(CCCC(=O)NCc2ccco2)c(=O)c2sccc21,n,n,n,n,x,x
O=C(O)c1ccccc1-c1ccccc1C(=O)Nc1ccc2oc(=O)c3ccccc3c2c1,n,51,n,n,51,14
COc1ccc(/C=C/C(=O)Nc2c(C(=O)O)[nH]c3ccccc23)cc1OC,n,38,n,n,n,7.0
CCCCC[C@@H]1C=C(C(=O)O)[C@H](c2ccc3c(c2)OCO3)N1S(=O)(=O)c1ccc(C)cc1,n,64.7,n,n,53.8,20.7
O=C(Nc1nc2ccccc2c(=O)s1)c1ccco1,n,n,n,n,x,x
C/C(=N/NC(=O)CN1CCN(S(=O)(=O)c2ccc(C)cc2)CC1)c1ccco1,n,n,n,n,x,x
COc1ccc(-c2cc(=O)n(-c3nc4ccccc4[nH]3)[nH]2)cc1,n,38.9,n,n,n,10.3
